According to PubChem BioAssay (NCI):
Values joined by “and” are separate entries in the source; they are usually repeats but may differ in a detail not shown here. Equal values may be shown once. This is part of a sample that, as a whole, favours compounds with a hit. Of some 83,000 tested, about 20% had one in any assay.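 Activity criterion: percent growth below 10, measured after cells in 96-well plates were exposed to a single compound concentration for 48 hours.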 Active and inactive are the calls of the source.

Experiments:
Experiment in all cases: NCI-60 one-dose screen, 48 h (100 = growth as untreated, 0 = no growth, -100 = all killed)
Conditions in all cases: 10 µM unless noted
[1] = system: SK-MEL-2 melanoma
[2] = system: EKVX NSCLC
[3] = system: SN12C renal
[4] = system: UO-31 renal
[5] = system: TK-10 renal
[6] = system: ACHN renal
[7] = system: CAKI-1 renal
[8] = system: A498 renal
[9] = system: CCRF-CEM leukemia
[10] = system: MOLT-4 leukemia
[11] = system: SR leukemia
[12] = system: RPMI-8226 leukemia
[13] = system: OVCAR-8 ovarian
[14] = system: OVCAR-5 ovarian
[15] = system: OVCAR-4 ovarian
[16] = system: SK-OV-3 ovarian
[17] = system: IGROV1 ovarian
[18] = system: OVCAR-3 ovarian
[19] = system: HS 578T breast
[20] = system: HL-60(TB) leukemia

Row | SMILES | growth [1] | growth [2] | growth [3] | growth [4] | growth [5] | growth [6] | growth [7] | growth [8] | growth [9] | growth [10] | growth [11] | growth [12] | growth [13] | growth [14] | growth [15] | growth [16] | growth [17] | growth [18] | growth [19] | growth [20]
1 | N#CCN(CC#N)[N+](=O)[O-] | 105% (inactive) | 104% (inactive) | 94% (inactive) | 101% (inactive) | 100% (inactive) | 110% (inactive) | 95.2% (inactive) | 95% (inactive) | 85.2% (inactive) | 114% (inactive) | 100% (inactive) | 97.2% (inactive) | 109% (inactive) | 103% (inactive) | 111% (inactive) | 104% (inactive) | 121% (inactive) | 108% (inactive) | 89.5% (inactive) | 
2 | COC(=O)C1=CO[C@@H](C)[C@@H]2CN3CCc4c([nH]c5cc(OC)ccc45)[C@@H]3C[C@H]12 | 100% (inactive) | 97.5% (inactive) | 87.8% (inactive) |  | 101% (inactive) | 94.8% (inactive) | 89.8% (inactive) | 68.6% (inactive) | 106% (inactive) | 94.8% (inactive) | 92.7% (inactive) | 94.3% (inactive) | 95.9% (inactive) | 95.6% (inactive) | 107% (inactive) | 100% (inactive) |  | 100% (inactive) | 94.5% (inactive) | 87.1% (inactive)
3 | Nc1ccc(P(=O)(O)O)cc1 | 120% (inactive) and 99.4% (inactive) | 95.7% (inactive) | 103% (inactive) and 101% (inactive) | 90.8% (inactive) and 91.8% (inactive) | 119% (inactive) and 97.4% (inactive) | 98.7% (inactive) and 105% (inactive) | 102% (inactive) and 99.5% (inactive) | 105% (inactive) and 108% (inactive) | 97.5% (inactive) and 95.4% (inactive) | 110% (inactive) and 112% (inactive) | 108% (inactive) and 115% (inactive) | 97.8% (inactive) and 104% (inactive) | 101% (inactive) and 98.4% (inactive) | 97.6% (inactive) and 99.8% (inactive) | 90.7% (inactive) | 104% (inactive) and 108% (inactive) | 97.9% (inactive) and 111% (inactive) | 107% (inactive) and 110% (inactive) | 110% (inactive) | 
4 | COC[C@H]1OC(=O)c2coc3c2[C@@]1(C)C1=C(C3=O)[C@@H]2CCC(=O)[C@@]2(C)C[C@H]1OC(C)=O | 17.3% (inactive) | 42.1% (inactive) | 43.3% (inactive) | 31.4% (inactive) | 38.8% (inactive) | 42.2% (inactive) | 32.2% (inactive) |  | 46.6% (inactive) |  | 12.1% (inactive) | 58.8% (inactive) |  | -41.3% (active) | 53.2% (inactive) | 39.9% (inactive) | -28% (active) | 41.7% (inactive) |  | 25.8% (inactive)
5 | S=P(SP(=S)(c1ccccc1)c1ccccc1)(c1ccccc1)c1ccccc1 | 96.6% (inactive) | 97.6% (inactive) | 97.5% (inactive) | 95.2% (inactive) | 96.8% (inactive) | 99.4% (inactive) | 97.9% (inactive) | 98.3% (inactive) | -61.3% (active) | 98.3% (inactive) | 93.7% (inactive) | 87.7% (inactive) | 104% (inactive) | 95.2% (inactive) |  | 106% (inactive) | 119% (inactive) | 104% (inactive) | 93.8% (inactive) | 
6 | COC1C(O)CC(OC2CC(Oc3cc4cc5c(c(O)c4c(O)c3C)C(=O)[C@@H](OC3CC(OC4CC(OC6CC(C)(O)C(OC(C)=O)C(C)O6)C(O)C(C)O4)C(O)C(C)O3)[C@H]([C@H](OC)C(=O)[C@@H](O)[C@@H](C)O)C5)OC(C)C2OC(C)=O)OC1C (stereo partly drawn) | -42.1% (active) | -12.7% (active) | 7.02% (active) | -12.5% (active) | 2.86% (active) | 2.04% (active) | -25.9% (active) |  | -8.99% (active) | 1.77% (active) | 1.63% (active) | -30.8% (active) |  | -67% (active) | 4.26% (active) | 12.2% (inactive) | -23.8% (active) | -9.73% (active) |  | 
7 | Cc1nc2ccccc2c(=O)n1-c1ccccc1F | 105% (inactive) | 89.3% (inactive) | 95% (inactive) | 88.1% (inactive) | 98% (inactive) | 104% (inactive) | 96.4% (inactive) | 84.5% (inactive) | 99.1% (inactive) | 96.9% (inactive) | 108% (inactive) | 102% (inactive) | 93.2% (inactive) | 102% (inactive) | 99.3% (inactive) | 97.4% (inactive) | 111% (inactive) | 107% (inactive) | 100% (inactive) | 
8 | COc1ccc(/C=C(/C)[N+](=O)[O-])cc1OC | 8.73% (active) and 0.617% (active) | 65.6% (inactive) and 84.6% (inactive) |  | -63.9% (active) and -93.1% (active) | -49.9% (active) and 70.4% (inactive) | -1.7% (active) and -73% (active) | -6.27% (active) and -71.9% (active) | 112% (inactive) and 97.9% (inactive) | 0.7% (active) and 20.8% (inactive) | 0.86% (active) and -1.19% (active) | -21.8% (active) and -5.49% (active) | -17.9% (active) and -7.74% (active) | 6.5% (active) | 91.4% (inactive) and 66.7% (inactive) | 32.7% (inactive) | 112% (inactive) and 108% (inactive) | 10.8% (inactive) and -20.9% (active) | -94.1% (active) and -99.7% (active) |  | -14.7% (active) and -26% (active)
9 | COc1cc2c(c(OC)c1OC)-c1ccc(O)cc1[C@@H](NC(C)=O)CC2 | 41.3% (inactive) | 44% (inactive) and 22.6% (inactive) |  | 25.5% (inactive) and 33.2% (inactive) | 11.1% (inactive) and 38.5% (inactive) | 24.8% (inactive) and 25.8% (inactive) | -5.9% (active) and 16.1% (inactive) | -12.9% (active) | 20.6% (inactive) and -8.81% (active) | 34.5% (inactive) and -8.23% (active) | 15.1% (inactive) and -4.87% (active) | 25% (inactive) and -17.7% (active) | 15.7% (inactive) and 11.1% (inactive) | 33.2% (inactive) and 41.1% (inactive) | 19.3% (inactive) | 8.01% (active) and 6.47% (active) | -24.2% (active) and 8.32% (active) | -39.1% (active) and -30.9% (active) | 50.4% (inactive) and 29.5% (inactive) | -13.2% (active) and -32.3% (active)
10 | CCN1C(=O)CC(=O)N(CC)C1=S | 97% (inactive) | 108% (inactive) |  | 91.7% (inactive) | 105% (inactive) | 101% (inactive) | 76.8% (inactive) | 94.6% (inactive) | 94.8% (inactive) | 109% (inactive) | 101% (inactive) | 104% (inactive) | 109% (inactive) | 85.7% (inactive) | 89.9% (inactive) | 99.7% (inactive) | 98.5% (inactive) | 112% (inactive) | 102% (inactive) | 68.7% (inactive)
11 | OCCNC1CCCCC1 | 104% (inactive) | 97.9% (inactive) | 100% (inactive) |  | 106% (inactive) | 102% (inactive) | 102% (inactive) | 93.4% (inactive) | 103% (inactive) | 89.2% (inactive) | 94.2% (inactive) | 108% (inactive) | 112% (inactive) | 98% (inactive) | 111% (inactive) | 105% (inactive) | 111% (inactive) | 112% (inactive) | 108% (inactive) | 100% (inactive)
12 | COc1ccc2c(c1)c(-c1nc(-c3c[nH]c4ncccc34)cs1)cn2CCCCN1CCOCC1 | 69% (inactive) | 68.4% (inactive) | 61.9% (inactive) | 22.8% (inactive) | 64.4% (inactive) | 17.1% (inactive) | 37.5% (inactive) | 92.3% (inactive) | -8.39% (active) | -21% (active) |  | -5.6% (active) | 55.6% (inactive) | 58.3% (inactive) | 50.8% (inactive) | 78.2% (inactive) | 36.1% (inactive) | 58.3% (inactive) | 44.8% (inactive) | 
